# Laboratory results taken from article PMC5540273 (PLoS ONE, 2017).
# Columns and labels:
# Details in all cases: concentration: 1 μM, replicates: in singlicate; n = 1
# [1] = system: T1, PKAC-beta
# T1 construct: gene PRKACB
# [2] = system: PKMYT1
# [3] = system: PKN1
# [4] = system: PKN2
# [5] = system: PLK1
# [6] = system: PLK2
# [7] = system: PLK3
# [8] = system: PLK4
# [9] = system: PRKCD
# [10] = system: PRKCE
# 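Also: KINOMEscan kinase panel screen.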
compound,measurement,setting,value
CN1c2ccc(-c3ccc(C(N)=O)cc3)cc2-c2[nH]ncc2S1(=O)=O,%Inh,[1],0%
same,%Inh,[2],0%
same,%Inh,[3],0%
same,%Inh,[4],0%
same,%Inh,[5],4%
same,%Inh,[6],3%
same,%Inh,[7],13%
same,%Inh,[8],0%
same,%Inh,[9],3%
same,%Inh,[10],12%
Cc1c(Cn2c3ccccc3n3c(=O)cc(N4CCOCC4)nc23)cccc1C(F)(F)F [GSK2306394],%Inh,[1],0%
same,%Inh,[2],0%
same,%Inh,[3],100%
same,%Inh,[4],0%
same,%Inh,[5],0%
same,%Inh,[6],0%
same,%Inh,[7],0%
same,%Inh,[8],0%
same,%Inh,[9],0%
same,%Inh,[10],0%
CCn1c(-c2c(N)noc2C)nc2cnccc21 [SB-737856],%Inh,[1],0%
same,%Inh,[2],0%
same,%Inh,[3],29%
same,%Inh,[4],0%
same,%Inh,[5],0%
same,%Inh,[6],0%
same,%Inh,[7],0%
same,%Inh,[8],0%
same,%Inh,[9],0%
same,%Inh,[10],0%
COc1cc2ncnc(Nc3cccc(Br)c3)c2cc1OC.Cl [GI230329],%Inh,[1],0%
same,%Inh,[2],0%
same,%Inh,[3],0%
same,%Inh,[4],0%
same,%Inh,[5],2%
same,%Inh,[6],0%
same,%Inh,[7],0%
same,%Inh,[8],0%
same,%Inh,[9],3%
same,%Inh,[10],11%
Cc1ccc(-c2nc(Nc3ccncc3)c3ccccc3n2)s1 [GSK189015],%Inh,[1],18%
same,%Inh,[2],19%
same,%Inh,[3],26%
same,%Inh,[4],20%
same,%Inh,[5],0%
same,%Inh,[6],0%
same,%Inh,[7],0%
same,%Inh,[8],0%
same,%Inh,[9],15%
same,%Inh,[10],0%
O=C1NC(=O)C(c2ccc(Cl)cc2)=C1Nc1cccc(Cl)c1 [SB-317651],%Inh,[1],94.7%
same,%Inh,[2],0%
same,%Inh,[3],15%
same,%Inh,[4],0%
same,%Inh,[5],4%
same,%Inh,[6],0%
same,%Inh,[7],30%
same,%Inh,[8],0%
same,%Inh,[9],12%
same,%Inh,[10],3%
COc1ccc(CSc2nnc(-c3ccc4ncsc4c3)o2)cc1C(F)(F)F,%Inh,[1],1%
same,%Inh,[2],22%
same,%Inh,[3],0%
same,%Inh,[4],0%
same,%Inh,[5],0%
same,%Inh,[6],4%
same,%Inh,[7],0%
same,%Inh,[8],2%
same,%Inh,[9],13%
same,%Inh,[10],0%
COC(=O)C(NC(=O)NC1CCN(c2ccnc(Nc3ccc(F)cc3)n2)C1)c1ccccc1 (centres unmarked) [GSK1379712],%Inh,[1],0%
same,%Inh,[2],0%
same,%Inh,[3],18%
same,%Inh,[4],0%
same,%Inh,[5],13%
same,%Inh,[6],3%
same,%Inh,[7],4%
same,%Inh,[8],1%
same,%Inh,[9],0%
same,%Inh,[10],18%
Cc1ccc(NC(=O)Nc2ccc(Cl)c(C(F)(F)F)c2)cc1-c1ccc(C(=O)Nc2ccncc2)cc1 [GSK1398470],%Inh,[1],0%
same,%Inh,[2],0%
same,%Inh,[3],10%
same,%Inh,[4],25%
same,%Inh,[5],0%
same,%Inh,[6],0%
same,%Inh,[7],0%
same,%Inh,[8],0%
same,%Inh,[9],0%
same,%Inh,[10],0%
Nc1nccc(-c2c(-c3ccc(F)cc3)ncn2C2CCN(Cc3ccccc3)CC2)n1 [SB-219980],%Inh,[1],0%
same,%Inh,[2],26%
same,%Inh,[3],0%
same,%Inh,[4],0%
same,%Inh,[5],12%
same,%Inh,[6],28%
same,%Inh,[7],10%
same,%Inh,[8],8%
same,%Inh,[9],0%
same,%Inh,[10],1%
CNc1nc(-c2ccc3c(N)n[nH]c3c2)cc(N2C[C@@H](C(=O)Nc3ccccc3)CC[C@H]2C)n1 [GSK2298859],%Inh,[1],66%
same,%Inh,[2],0%
same,%Inh,[3],0%
same,%Inh,[4],0%
same,%Inh,[5],0%
same,%Inh,[6],0%
same,%Inh,[7],0%
same,%Inh,[8],0%
same,%Inh,[9],16%
same,%Inh,[10],0%
O=C(Nc1n[nH]c2nc(-c3ccco3)c(Br)cc12)C1CCN(Cc2ccccc2)C1.O=C(O)[C@H](O)[C@@H](O)C(=O)O (centres unmarked) [SB-742034],%Inh,[1],15%
same,%Inh,[2],8%
same,%Inh,[3],0%
same,%Inh,[4],41%
same,%Inh,[5],3%
same,%Inh,[6],24%
same,%Inh,[7],5%
same,%Inh,[8],22%
same,%Inh,[9],35%
same,%Inh,[10],1%
Cc1ccc(NC(=O)Nc2ccccc2F)cc1-c1ccc(C(=O)Nc2ccncc2)cc1 [GSK1398477],%Inh,[1],32%
same,%Inh,[2],18%
same,%Inh,[3],26%
same,%Inh,[4],12%
same,%Inh,[5],5%
same,%Inh,[6],0%
same,%Inh,[7],0%
same,%Inh,[8],0%
same,%Inh,[9],19%
same,%Inh,[10],4%
CNc1nc(-c2ccc3c(N)n[nH]c3c2)cc(N2C[C@@H](C(=O)NC3CCCCC3)OC[C@H]2C)n1 [GSK2375584],%Inh,[1],10%
same,%Inh,[2],0%
same,%Inh,[3],29%
same,%Inh,[4],0%
same,%Inh,[5],3%
same,%Inh,[6],0%
same,%Inh,[7],1%
same,%Inh,[8],1%
same,%Inh,[9],8%
same,%Inh,[10],8%
FC(F)(F)c1ccccc1-c1cc(-c2c[nH]nc2-c2ccccn2)ccn1 [GW679396],%Inh,[1],17%
same,%Inh,[2],5%
same,%Inh,[3],0%
same,%Inh,[4],12%
same,%Inh,[5],1%
same,%Inh,[6],0%
same,%Inh,[7],0%
same,%Inh,[8],1%
same,%Inh,[9],6%
same,%Inh,[10],11%
COc1ccc2cc(-c3nc(-c4ccccc4C(C)C)[nH]c3-c3ccncc3)ccc2c1 [SB-660566],%Inh,[1],3%
same,%Inh,[2],7%
same,%Inh,[3],24%
same,%Inh,[4],0%
same,%Inh,[5],0%
same,%Inh,[6],0%
same,%Inh,[7],0%
same,%Inh,[8],4%
same,%Inh,[9],0%
same,%Inh,[10],0%
COc1cccc(C2=C(Nc3cc(Cl)c(O)c(Cl)c3)C(=O)NC2=O)c1 [SB-390767],%Inh,[1],0%
same,%Inh,[2],4%
same,%Inh,[3],0%
same,%Inh,[4],0%
same,%Inh,[5],0%
same,%Inh,[6],0%
same,%Inh,[7],0%
same,%Inh,[8],0%
same,%Inh,[9],0%
same,%Inh,[10],28%
